This is one part of a sample in which hits are shown more often than they occur.
CendR NRP1 mod: NRP-1/CendR interaction modulation; FAM-RPARPAR peptide binding to NRP-1, fluorescence polarization; AID 602438; inhibition, % at 25 µM; hit rate 0.85% among 360,000;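 active = inhibition or corrected inhibition above about 18%, plus a signal ratio from 0.5 to 1.5, limit read from the data, passing the limit was not always enough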
Target sequence (O14786 whole entry, looked up): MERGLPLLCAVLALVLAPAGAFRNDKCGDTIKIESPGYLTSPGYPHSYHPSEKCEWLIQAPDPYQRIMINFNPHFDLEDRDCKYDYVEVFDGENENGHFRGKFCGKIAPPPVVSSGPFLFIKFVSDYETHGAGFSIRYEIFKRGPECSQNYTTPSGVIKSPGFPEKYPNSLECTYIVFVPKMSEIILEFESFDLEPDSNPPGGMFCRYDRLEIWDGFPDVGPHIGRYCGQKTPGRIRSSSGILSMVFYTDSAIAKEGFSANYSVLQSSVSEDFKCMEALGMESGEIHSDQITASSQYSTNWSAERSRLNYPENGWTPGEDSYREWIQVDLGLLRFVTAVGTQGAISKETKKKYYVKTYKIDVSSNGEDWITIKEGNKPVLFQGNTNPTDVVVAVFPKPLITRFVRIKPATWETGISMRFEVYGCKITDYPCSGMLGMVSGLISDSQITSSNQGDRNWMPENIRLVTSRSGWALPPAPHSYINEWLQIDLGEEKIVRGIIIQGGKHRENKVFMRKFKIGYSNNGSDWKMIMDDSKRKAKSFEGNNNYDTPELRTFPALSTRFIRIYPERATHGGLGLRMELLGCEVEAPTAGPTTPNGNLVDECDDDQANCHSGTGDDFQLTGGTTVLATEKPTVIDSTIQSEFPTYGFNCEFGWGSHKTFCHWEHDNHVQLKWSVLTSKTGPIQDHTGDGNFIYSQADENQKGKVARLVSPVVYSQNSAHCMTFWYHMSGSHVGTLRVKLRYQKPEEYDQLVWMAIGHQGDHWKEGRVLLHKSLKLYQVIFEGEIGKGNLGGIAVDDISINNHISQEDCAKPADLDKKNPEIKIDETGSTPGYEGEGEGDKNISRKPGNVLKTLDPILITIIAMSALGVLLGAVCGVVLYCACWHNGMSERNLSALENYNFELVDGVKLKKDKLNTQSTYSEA
PglD DTNB: inhibitors of Campylobacter jejuni PglD acetyltransferase; purified PglD enzyme, DTNB colorimetric CoA detection; inhibition, % at 12.5 µM; hit rate 0.098% among 360,000; AID 602405; in the data active = inhibition above about 16%, passing the limit was not always enough
ALR inh: blocks human ALR sulfhydryl oxidase activity. P55789. purified ALR, DTT oxidation, H2O2 HRP-luminol luminescence. inhibition, % (test concentration not listed). hit rate 3.8% among 290,000. AID 485317;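 active = mean replicate inhibition above about 79%, with every replicate also reaching it, limit read from the data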
ARNT TACC3 PPI: disruptors of human ARNT/TACC3 interaction. Q9Y6A5. hit rate 0.66% among 390,000. inhibition, % at 9.99 µM. AID 623870. AlphaScreen His-ARNT PAS-B/GST-TACC3 binding, luminescence; TACC3 fragment carries E629A point mutation;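 active = mean inhibition of replicates at least 50% and at least half of replicates each reaching 50%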;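 note: 0% = complete ARNT plus TACC3 wells and 100% = ARNT alone without TACC3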
ERp5 inh: blocks human ERp5 reductase activity on insulin; hit rate 0.05% among 350,000; inhibition, % at 9.99 µM; ERp5 insulin aggregation, absorbance 650 nm, 90 min; Q15084;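 active = mean replicate inhibition above about 25%, with every replicate also reaching it, limit read from the data, passing the limit was not always enough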
PDI turbidity: PDI (human) enzyme inhibition; P07237; PDI insulin aggregation turbidity, A650, 90 min; inhibition, % at 10 µM; hit rate 0.052% among 350,000; AID 588391;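 active = mean inhibition across replicates of 30% or more, whatever share of single replicates reach that level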
ARNT Alpha ctr-1: counter-screen for ARNT/TACC3 inhibitors: AlphaScreen artifacts; shares compounds with ARNT TACC3 PPI; His-ARNT PASB-GST AlphaScreen artifact counter-screen, luminescence; AC50, µM (series often up to 68 µM), for inactives: at the highest dose activity change, negative = signal decrease; AID 651705; hit rate 50% among 1,200;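 active = every separate test run was called active for a drop in luminescence, with AC50 within twice the top valid dose, actives reach about 71 µM in these data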
ARNT Alpha ctr-2: AlphaScreen artifact flagged for ARNT-TACC3 inhibitors; Dual-tagged His-ARNT PASB-GST AlphaScreen artifact counter-screen; AC50, µM; shares compounds with ARNT TACC3 PPI; AID 720564; hit rate 70% among 45;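 active = luminescence drop, with half-maximal potency fitted within twice the sample's top valid dose, cut at about 70 µM in these data; inactive = the rest, including signal moving the wrong way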
* hit, by the source's call; [ ] = dose if it differs, or a comment.

For c1ccc(-c2cn(C[C@H]3CC[C@H](Cn4cc(-c5ccccn5)nn4)O3)nn2)nc1 the results were CendR NRP1 mod -9, PglD DTNB 6, ARNT TACC3 PPI 72*, ERp5 inh 8, PDI turbidity -1 and ARNT Alpha ctr-1 7.8µM*.
For COc1ccc(NC(=O)Nc2ccc3c(c2)C(=O)N([C@@H](C)CO)C[C@@H](C)[C@@H](CN(C)C(=O)Nc2cccc4ccccc24)OCCCC[C@H](C)O3)cc1 the results were PglD DTNB 0, ARNT TACC3 PPI -3 and ERp5 inh -2.
Screening O=C(CSc1nnc(-c2ccccn2)o1)Nc1ccccc1Cl returned CendR NRP1 mod 0, PglD DTNB -4, ALR inh 99*, ARNT TACC3 PPI 75*, ERp5 inh -2, PDI turbidity 9 and ARNT Alpha ctr-1 -27%.
Cc1ccc(C2=CSC3=NS(=O)(=O)CCN23)cc1 was read as CendR NRP1 mod -12, ALR inh -10, ARNT TACC3 PPI 50*, ERp5 inh 1, PDI turbidity 10 and ARNT Alpha ctr-1 -8%.
For CO[C@H]1CC[C@@H]2CCN(C)C(=O)C[C@@H](c3ccccc3)CN(C)C(=O)c3cc(C#N)ccc3OC[C@@H]1O2 the results were PglD DTNB -1, ARNT TACC3 PPI -3 and ERp5 inh 3.
`Oc1c(Cl)cc(CN2CCOCC2)c2cccnc12` gave CendR NRP1 mod -3, PglD DTNB 3, ALR inh 32, ARNT TACC3 PPI 71*, ERp5 inh -3, PDI turbidity 1 and ARNT Alpha ctr-1 7.3µM*.
For Cc1c(CCC(=O)O)c(=O)oc2c(C)c3occ(-c4ccc(Cl)cc4)c3cc12 the results were CendR NRP1 mod -152, PglD DTNB -1, ALR inh 56, ARNT TACC3 PPI 56*, ERp5 inh 3, PDI turbidity -5 and ARNT Alpha ctr-1 62µM*.
Screening Cc1nnc(NC(=O)c2ccc(S(=O)(=O)N3CCCCC3)cc2)o1 returned ARNT Alpha ctr-2 >136.
`CC(C)(C)CCNc1nc(-c2ccccn2)nnc1-c1ccccc1` gave ARNT Alpha ctr-1 2.2µM*.
Screening CN1CCN(c2nc(-c3ccccn3)nnc2-c2ccccc2)CC1 returned ARNT Alpha ctr-1 0.55µM*.
For COc1ccc(OC)c(S(=O)(=O)N(C)CC(=O)Nc2ccc3c(c2)OCCO3)c1 the results were CendR NRP1 mod 6, PglD DTNB 4, ALR inh -2, ARNT TACC3 PPI -3 and PDI turbidity -11.
O=C(C[C@@H]1CC[C@@H](NC(=O)Nc2ccc3c(c2)OCO3)[C@H](CO)O1)NCc1ccccc1 was read as PglD DTNB 0, ARNT TACC3 PPI -2 and ERp5 inh 5.
CCCNC(=O)[C@H]1[C@H](CO)[C@H]2Cn3c(ccc(-c4ccccc4)c3=O)[C@@H]1N2C(=O)CC was read as ERp5 inh 6.
For Cc1oc(-c2ccccc2Cl)nc1CSCC(=O)NC1CCCC1 the results were CendR NRP1 mod 14, ARNT TACC3 PPI -1 and PDI turbidity 4.
`N#Cc1ccsc1NC(=O)c1ccccn1` gave CendR NRP1 mod -21, PglD DTNB -1, ALR inh -8, ARNT TACC3 PPI 64*, PDI turbidity -3 and ARNT Alpha ctr-1 -11%.
Cc1[nH]cnc1CN1CCc2c(c3ccccc3n2C)C1=O was read as CendR NRP1 mod 17, PglD DTNB -1, ALR inh -19, ARNT TACC3 PPI 28*, ERp5 inh -5, PDI turbidity 11 and ARNT Alpha ctr-1 -8%.
`CN1CCN(C(=O)C[C@H]2CC[C@H](NC(=O)c3ccc4c(c3)OCO4)[C@H](CO)O2)CC1` gave PglD DTNB -6, ARNT TACC3 PPI -1 and ERp5 inh 2.
`O=C(NCCCn1ccnc1)c1ccc2nccnc2c1` gave CendR NRP1 mod 13, PglD DTNB -1, ALR inh 1, ARNT TACC3 PPI 58*, ERp5 inh 2, PDI turbidity -2 and ARNT Alpha ctr-1 -8%.
For O=[N+]([O-])c1cccc(/C=N/Nc2nc(NCc3ccccc3)nc(N3CCOCC3)n2)c1O the results were CendR NRP1 mod -3, ALR inh -10, ARNT TACC3 PPI 59*, ERp5 inh 3, PDI turbidity 17 and ARNT Alpha ctr-1 14µM*.
Screening COc1ccc(/C=N/NC(=O)Cn2c(Cc3ccc(OC)c(OC)c3)nc3ccccc32)cc1OC returned CendR NRP1 mod -2, ALR inh -14, ARNT TACC3 PPI 11 and PDI turbidity -4.
CCN(CC)C(=O)CSc1nnc(-c2cnccn2)n1-c1ccccc1 was read as CendR NRP1 mod -9, PglD DTNB -5, ARNT TACC3 PPI -1 and PDI turbidity 3.
For O=C(NCCc1ccccc1)c1ccc(=O)[nH]c1 the results were CendR NRP1 mod 5, ARNT TACC3 PPI active, PDI turbidity -10 and ARNT Alpha ctr-1 -5%.
For Cc1[nH][nH]c(=O)c1C(c1ccc(-c2ccccc2C(=O)O)o1)c1c(C)[nH][nH]c1=O the results were CendR NRP1 mod 3, ALR inh -19, ARNT TACC3 PPI 54*, ERp5 inh -8, PDI turbidity -3 and ARNT Alpha ctr-1 -12%.
Screening O=C(c1cnccn1)N1CC(=O)N2[C@@H](CO)[C@@H](c3ccc(C#CC4CCCCC4)cc3)[C@@H]2C1 returned ERp5 inh -1.
`CN(C)c1ccc2c(c1)[C@@H]1C[C@@H](CC(=O)N3CCOCC3)O[C@@H](CO)[C@@H]1O2` gave PglD DTNB 0, ARNT TACC3 PPI 70*, ERp5 inh -2 and ARNT Alpha ctr-1 -8%[38 µM].
Screening O=C(CN1CCOCC1)N1[C@H](CO)[C@@H]2c3ccccc3NC[C@@H]21 returned PglD DTNB -2, ARNT TACC3 PPI -1 and ERp5 inh -3.
Screening COCCn1c(C)cc(C(=O)COC(=O)c2ccc([N+](=O)[O-])o2)c1C returned CendR NRP1 mod -26, PglD DTNB 1, ALR inh -21, ARNT TACC3 PPI 52*, ERp5 inh 3, PDI turbidity -1 and ARNT Alpha ctr-1 -16%.

Bioassay records deposited in PubChem BioAssay by several laboratories.
